Our source for the NADPH fluorescence slope values is PubChem BioAssay.

Calls of active or inactive are those of the source.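 How the source made its calls: active means NADPH fluorescence slope more negative than the mean of all samples by about 3 SD, 99.7% confidence; inactive means the rest.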

The target in the assay is Voltage-gated potassium channel subunit beta-2 (Rattus norvegicus) (UniProt P62483). Put plainly: enhancers of rat Kvbeta2 NADPH turnover – biochemical, NADPH fluorescence, primary screen (AID 623).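 Further: fluorescence intensity change per second fitted from 20 to 320 s.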 As to conditions: Recombinant KvBeta, NADPH fluorescence decrease slope, 10 min; at 10 µM; hits give low values.
Sequence of Voltage-gated potassium channel subunit beta-2 (Rattus norvegicus) (P62483 whole entry, looked up): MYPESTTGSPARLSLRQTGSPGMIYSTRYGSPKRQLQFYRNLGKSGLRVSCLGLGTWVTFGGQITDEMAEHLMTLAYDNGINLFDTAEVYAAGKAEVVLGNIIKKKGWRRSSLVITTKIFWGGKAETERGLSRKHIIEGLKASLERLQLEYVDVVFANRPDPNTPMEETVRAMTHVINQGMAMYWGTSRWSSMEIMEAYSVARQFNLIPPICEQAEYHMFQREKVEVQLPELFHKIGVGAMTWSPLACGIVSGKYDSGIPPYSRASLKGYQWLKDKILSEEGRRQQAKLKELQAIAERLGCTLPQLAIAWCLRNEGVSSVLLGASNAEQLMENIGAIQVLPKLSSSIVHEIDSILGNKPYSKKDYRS
Regarding `CNc1oc(-c2ccc(Cl)cc2)nc1C#N`, the NADPH fluorescence slope is -4.5e-06 (inactive). The same measure for `O=C(CNC1=NCCC1)c1ccc2c(c1)OCCO2`: -0.000113 (inactive); for `COc1ccc(CNC(=O)c2c(C)cc(=O)oc2C)cc1OC`: -4.8e-05 (inactive); for `C=CCOn1c(=O)c(-c2cc3ccccc3o2)[n+]([O-])c2ccccc21`: 1.7e-05 (inactive).

With `COC(=O)c1ccn(C(=O)c2ccc(Cl)cc2)n1`, the NADPH fluorescence slope was -4e-05 (inactive). The same measure for `c1ccc(OCc2nn3c(C4CCCCC4)nnc3s2)cc1`: -0.000186 (inactive). Consider `CC(C)Cc1nc(N2CCN(C(=O)C(C)C)CC2)c(C#N)c2c1CCC2`, for which the NADPH fluorescence slope was -3.3e-05 (inactive). In the case of `COC(=O)c1sccc1NC(=O)c1c(C)cc(=O)oc1C` it was -3.4e-05 (inactive); in that of `Cc1ccc(S(=O)(=O)N2CCC(N3CCCCCC3)CC2)cc1`, -8.7e-06 (inactive); in that of `COc1ccc(C2=Nn3c(nnc3-c3cccnc3)SC2)cc1OC`, -0.000172 (inactive). On to `CCCCOc1ccc(CN(C)c2ncnc(N)n2)cc1`, for which the NADPH fluorescence slope is -0.00011 (inactive). In the case of `CCCCCCc1cc2cc(-c3nnc(-c4ccccc4O)o3)c(=O)oc2cc1O` it was 5.9e-06 (inactive). In the case of `CC(=O)Nc1cccc(NC(=O)CSc2nc(C)c(C)c(C)c2C#N)c1` it was -9.2e-06 (inactive).

On to `Cc1cc(=O)oc2cc(OCCSCCN3CCOCC3)ccc12`, for which the NADPH fluorescence slope is -6.2e-05 (inactive). Turning to `COc1ccccc1C(CC(=O)Nc1nccs1)c1ccco1` (stereo not given), the NADPH fluorescence slope is -7.2e-05 (inactive). The same measure for `CCC1(C)Cc2ccccc2-c2nc(NCCO)n(-c3ccccc3)c(=O)c21` (stereo not given): 6.5e-06 (inactive); for `CC1(C)Cc2c(sc3c4nnnn4c4nnnn4c23)CO1`: -9.6e-05 (inactive); for `CC(C)CN1C(=O)NC(NC(=O)c2cccnc2)(C(F)(F)F)C1=O` (stereo not given): -7.1e-06 (inactive). In the case of `CCOC(=O)C(C)Oc1nc(Oc2ccccc2)nc(N(C)C)n1` (stereo not given) it was -5.5e-05 (inactive). In the case of `CC1(C)Cc2nc(N)c(C(=O)NCCO)cc2CO1` it was -3e-05 (inactive); in that of `COc1ccc(Cn2c(O)cc(=O)[nH]c2=O)cc1`, 4.3e-06 (inactive).

As to `CC(C(=O)N1CCOCC1)N1C(=O)c2ccccc2C1=O` (stereo not given), the NADPH fluorescence slope is 2.4e-06 (inactive).

`COC(=O)CSc1nc(N)c2c3c(sc2n1)CCCC3`: the NADPH fluorescence slope was -6.3e-05 (inactive). For the molecule `N#Cc1c(-c2ccco2)cc(C2CC2)nc1N`, the NADPH fluorescence slope was -0.00027 (inactive).

Regarding `CC1(C)Cc2c(C#N)c(N3CCOCC3)nc(-c3ccccc3)c2CO1`, the NADPH fluorescence slope is -7.6e-05 (inactive). The same measure for `CC(=O)Nc1cnc2ccccc2n1`: -5.9e-05 (inactive); for `COc1ccc(OCC(=O)N2CCN(C(=O)c3cccc4ccccc34)CC2)cc1`: -1.4e-05 (inactive); for `CC(C)CC(=O)Nc1ccccc1N1CCCC1`: -1.2e-05 (inactive). Regarding `CCCNC(=O)N(C)c1nncnc1C(=O)NC`, the NADPH fluorescence slope is 1.1e-05 (inactive).

As for `N#CC1(P(=O)(c2ccccc2)c2ccccc2)CC1`, the NADPH fluorescence slope was -5.6e-05 (inactive). The same measure for `Cc1nc(Nc2ncc3c(n2)CC(C)(C)CC3=O)nc2ccccc12`: -2.4e-05 (inactive); for `O=c1c(F)cn(C2CCCO2)c(=O)n1Cc1ccccc1Cl` (stereo not given): -7.3e-05 (inactive); for `CCC(=O)Nc1cc(-c2nn(C)c(=O)c3ccccc23)ccc1N1CCCCC1`: -2.2e-05 (inactive).

As to `O=c1[nH]c(=O)n(Cc2ccco2)c2c1C(C(F)(F)F)(C(F)(F)F)N=C(c1ccco1)N2`, the NADPH fluorescence slope is -5.4e-05 (inactive).

With `Cn1c(=O)n(C)c2cc(C(=O)c3ccccc3)ccc21`, the NADPH fluorescence slope was -6.3e-05 (inactive). `N#Cc1nc(-c2ccc(Cl)cc2)oc1N1CCCCC1`: the NADPH fluorescence slope was -1.7e-05 (inactive). In the case of `Cc1cc(=O)oc(C)c1C(=O)NCCNC(=O)c1c(C)cc(=O)oc1C` it was -3.6e-05 (inactive). The same measure for `CCCCNC(=O)N1CCOCCOCCN(C(=O)NCCCC)CCOCC1`: -2.2e-05 (inactive); for `CCN(CC)c1ccc2cc(C(=O)Nc3ccccn3)c(=O)oc2c1`: -2.6e-05 (inactive). On to `CCN1CC2=C(OC(N)=C(C#N)C2c2ccccc2)/C(=C\c2ccccc2)C1` (stereo not given), for which the NADPH fluorescence slope is -1.3e-05 (inactive).
